Assay in all cases: protein-binding microarray (PBM); PBM: ~300 nM protein, 6 mM HEPES pH 7.8, 80 mM KCl, 0.5 mM EDTA, 0.5 mM EGTA, 6% glycerol, 35 ng/ul poly-dIdC, 1% milk, 1 h, room temperature; Ap Aiptasia and Nv Nematostella (sea anemones) / Co Capsaspora / Aq Amphimedon (sponge) / Dm Drosophila / Hu human; RHD is the Rel homology domain; high values mean tight binding
Conditions in all cases: dsDNA, one strand shown

One test concerns the target T1, GST-Ap-NF-kB RHD (Exaiptasia pallida (Aiptasia), UniProt A0A913YAJ5 2-422).
T1 sequence: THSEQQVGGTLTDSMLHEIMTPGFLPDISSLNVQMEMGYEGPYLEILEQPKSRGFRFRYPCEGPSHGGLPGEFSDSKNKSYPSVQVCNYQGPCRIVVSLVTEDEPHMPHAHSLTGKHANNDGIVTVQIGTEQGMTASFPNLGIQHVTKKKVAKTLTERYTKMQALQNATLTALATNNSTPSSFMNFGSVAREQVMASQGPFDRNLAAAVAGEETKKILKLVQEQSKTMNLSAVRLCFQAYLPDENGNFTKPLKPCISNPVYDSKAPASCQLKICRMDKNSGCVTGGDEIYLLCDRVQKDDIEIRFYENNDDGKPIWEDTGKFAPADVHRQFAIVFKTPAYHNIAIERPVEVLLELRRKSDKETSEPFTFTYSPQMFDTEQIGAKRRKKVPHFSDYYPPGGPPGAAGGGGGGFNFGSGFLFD

Test [1] has as its target T2, GST-Nv-NF-kB (Cys allele) (Nematostella vectensis, UniProt E5G601 2-411).
T2 sequence: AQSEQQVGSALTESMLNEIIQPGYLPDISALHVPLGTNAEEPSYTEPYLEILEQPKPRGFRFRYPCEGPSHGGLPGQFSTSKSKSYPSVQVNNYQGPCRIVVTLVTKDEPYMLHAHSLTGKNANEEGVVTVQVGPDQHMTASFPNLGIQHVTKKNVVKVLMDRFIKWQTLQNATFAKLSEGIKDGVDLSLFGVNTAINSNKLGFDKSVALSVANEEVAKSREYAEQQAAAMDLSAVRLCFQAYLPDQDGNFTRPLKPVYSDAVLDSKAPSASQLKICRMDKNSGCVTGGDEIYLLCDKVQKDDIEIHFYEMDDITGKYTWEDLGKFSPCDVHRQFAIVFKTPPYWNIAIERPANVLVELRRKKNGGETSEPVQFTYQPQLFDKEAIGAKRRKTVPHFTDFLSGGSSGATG

In test [2] the target is T3, GST-Nv-NF-kB (Ser allele) (Nematostella vectensis, UniProt A7UNT2 2-411).
T3 sequence: T2 sequence with Q21R, C66S, S207N, E215Q, V217A, E225K, A268E, D399E

In a further test the target is T4, GST-Co-NF-kB (Capsaspora owczarzaki, UniProt F1ARL5 200-546).
T4 sequence: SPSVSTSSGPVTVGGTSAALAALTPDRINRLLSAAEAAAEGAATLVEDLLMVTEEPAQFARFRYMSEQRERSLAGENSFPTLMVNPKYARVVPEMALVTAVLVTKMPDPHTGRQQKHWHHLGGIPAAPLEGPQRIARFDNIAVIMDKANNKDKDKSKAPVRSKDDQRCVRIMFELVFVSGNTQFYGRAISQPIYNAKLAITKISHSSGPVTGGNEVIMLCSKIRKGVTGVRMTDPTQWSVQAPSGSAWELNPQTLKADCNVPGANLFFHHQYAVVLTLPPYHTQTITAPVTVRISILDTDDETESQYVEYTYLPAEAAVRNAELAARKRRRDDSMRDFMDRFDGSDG

The next test has as its target T5, GST-Dm-Relish (Drosophila melanogaster, UniProt Q94527 99-473).
T5 sequence: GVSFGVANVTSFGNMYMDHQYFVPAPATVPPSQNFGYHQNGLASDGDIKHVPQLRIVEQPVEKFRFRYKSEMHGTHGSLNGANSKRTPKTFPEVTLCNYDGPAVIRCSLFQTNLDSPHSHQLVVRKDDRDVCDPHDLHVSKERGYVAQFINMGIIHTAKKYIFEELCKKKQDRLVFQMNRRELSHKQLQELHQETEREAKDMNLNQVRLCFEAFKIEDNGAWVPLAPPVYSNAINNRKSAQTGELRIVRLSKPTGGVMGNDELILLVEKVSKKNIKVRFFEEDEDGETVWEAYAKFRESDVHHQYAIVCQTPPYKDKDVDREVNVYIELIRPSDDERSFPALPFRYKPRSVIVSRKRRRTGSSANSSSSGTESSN

The target in another test is T6, GST-Aq-NF-kB (Amphimedon queenslandica, UniProt A9Y5G7 2-389).
T6 sequence: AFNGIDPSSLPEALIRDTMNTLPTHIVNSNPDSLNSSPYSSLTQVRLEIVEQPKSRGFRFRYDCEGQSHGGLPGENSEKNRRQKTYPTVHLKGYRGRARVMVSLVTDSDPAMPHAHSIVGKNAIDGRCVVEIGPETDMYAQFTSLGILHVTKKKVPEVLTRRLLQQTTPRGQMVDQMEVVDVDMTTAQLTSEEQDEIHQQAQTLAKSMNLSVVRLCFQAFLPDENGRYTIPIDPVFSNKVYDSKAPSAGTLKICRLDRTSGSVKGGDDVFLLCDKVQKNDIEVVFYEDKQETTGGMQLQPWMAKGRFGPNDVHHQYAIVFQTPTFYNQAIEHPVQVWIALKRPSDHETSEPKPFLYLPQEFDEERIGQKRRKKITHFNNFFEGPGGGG

Another test concerns the target GST-Hu-p50 (Homo sapiens, UniProt P19838 7-356).

Substitutions are numbered along the chain they refer to.

Sequence of GST-Hu-p50 (P19838 7-356): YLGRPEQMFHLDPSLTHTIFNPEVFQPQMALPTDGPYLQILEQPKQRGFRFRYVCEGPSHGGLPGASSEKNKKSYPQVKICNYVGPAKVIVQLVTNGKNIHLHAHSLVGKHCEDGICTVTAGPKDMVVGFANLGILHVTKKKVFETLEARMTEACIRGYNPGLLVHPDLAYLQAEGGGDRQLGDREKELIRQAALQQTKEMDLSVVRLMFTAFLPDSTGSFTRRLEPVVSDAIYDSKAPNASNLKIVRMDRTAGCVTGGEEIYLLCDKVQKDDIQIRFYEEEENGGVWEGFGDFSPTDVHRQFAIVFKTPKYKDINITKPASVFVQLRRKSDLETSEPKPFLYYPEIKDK

For the sequence “CCGATTAACATCAGGAGGTCCCCTGATGTTAATCGGGTCTTGATTCGCTTGACGCTGCTG”, the binding signal came to 5.22 z-score with GST-Ap-NF-kB RHD; 3.71 z-score in test [1]; 2.14 z-score in test [2]; 1.57 z-score in the test with GST-Co-NF-kB; 4.16 z-score with GST-Dm-Relish; 5.29 z-score with GST-Aq-NF-kB. Besides, in the test with GST-Hu-p50, the binding signal is 3.18 z-score.
Turning to “CCGATTAACATCAGCAACCCCCCTGATGTTAATCGGGTCTTGATTCGCTTGACGCTGCTG”, the binding signal with GST-Ap-NF-kB RHD was 5.04 z-score; in test [1] it was 3.58 z-score; in test [2], 3.86 z-score; with GST-Co-NF-kB it was 2.82 z-score; in the test with GST-Dm-Relish, 6.14 z-score; in the test with GST-Aq-NF-kB it was 4.16 z-score. The binding signal with GST-Hu-p50 is 4.83 z-score.
Take “CCGATTAACATCAAGGGGTTTTCTGATGTTAATCGGGTCTTGATTCGCTTGACGCTGCTG”: the binding signal turned out to be 7.68 z-score with GST-Ap-NF-kB RHD; 7.5 z-score in test [1]; 6.68 z-score in test [2]; 1.68 z-score with GST-Co-NF-kB; 7.2 z-score with GST-Dm-Relish; 6.95 z-score with GST-Aq-NF-kB. The binding signal with GST-Hu-p50 was 6.56 z-score.
Turning to “CCGATTAACATCAGGGGGATTAATGATGTTAATCGGGTCTTGATTCGCTTGACGCTGCTG”, the binding signal with GST-Ap-NF-kB RHD was 6.25 z-score; in test [1] it was 6.39 z-score; in test [2], 7.21 z-score; with GST-Co-NF-kB it was 6.77 z-score; in the test with GST-Dm-Relish it was 5.97 z-score; with GST-Aq-NF-kB, 5.39 z-score. In the test with GST-Hu-p50, the binding signal worked out at 6.36 z-score.
Consider “CCGATTAACATCAGAAAGCCCCCTGATGTTAATCGGGTCTTGATTCGCTTGACGCTGCTG”, for which the binding signal in the test with GST-Ap-NF-kB RHD worked out at 6.56 z-score; in test [1], 7.59 z-score; in test [2], 5.42 z-score; with GST-Co-NF-kB, 2.16 z-score; in the test with GST-Dm-Relish, 7.39 z-score; in the test with GST-Aq-NF-kB, 6.98 z-score. For the same sequence, in the test with GST-Hu-p50, the binding signal was determined as 6.29 z-score.
On to “CCGATTAACATCAGGGGGAATAATGATGTTAATCGGGTCTTGATTCGCTTGACGCTGCTG”, for which the binding signal in the test with GST-Ap-NF-kB RHD came out at 7.08 z-score; in test [1], 7.85 z-score; in test [2] it was 8.87 z-score; with GST-Co-NF-kB it was 10.1 z-score; with GST-Dm-Relish, 4.96 z-score; with GST-Aq-NF-kB it was 5.33 z-score. The binding signal with GST-Hu-p50 was determined as 6.75 z-score.
Regarding “CCGATTAACATCACCCACTCCCCTGATGTTAATCGGGTCTTGATTCGCTTGACGCTGCTG”, the binding signal turned out to be 4.11 z-score in the test with GST-Ap-NF-kB RHD; 2.69 z-score in test [1]; 3.92 z-score in test [2]; 2.82 z-score in the test with GST-Co-NF-kB; 1.47 z-score in the test with GST-Dm-Relish; 3.04 z-score with GST-Aq-NF-kB. The binding signal with GST-Hu-p50 was 3.03 z-score.
As for “CCGATTAACATCAAAAATACCCATGATGTTAATCGGGTCTTGATTCGCTTGACGCTGCTG”, the binding signal in the test with GST-Ap-NF-kB RHD was 4.63 z-score; in test [1], 6.47 z-score; in test [2], 6.31 z-score; with GST-Co-NF-kB, 2.49 z-score; with GST-Dm-Relish, 5.48 z-score; with GST-Aq-NF-kB it was 5.67 z-score. The binding signal with GST-Hu-p50 was 5.58 z-score.
For the sequence “CCGATTAACATCAACGAATCCCCTGATGTTAATCGGGTCTTGATTCGCTTGACGCTGCTG”, the binding signal came out at 6.25 z-score with GST-Ap-NF-kB RHD; 6.07 z-score in test [1]; 8.58 z-score in test [2]; 2.93 z-score with GST-Co-NF-kB; 4.84 z-score in the test with GST-Dm-Relish; 3.82 z-score with GST-Aq-NF-kB. Also, the binding signal in the test with GST-Hu-p50 is 5.69 z-score.
On to “CCGATTAACATCAGGGGGTTTACTGATGTTAATCGGGTCTTGATTCGCTTGACGCTGCTG”, for which the binding signal came out at 7.86 z-score with GST-Ap-NF-kB RHD; 6.45 z-score in test [1]; 7.4 z-score in test [2]; 2.97 z-score with GST-Co-NF-kB; 9.74 z-score in the test with GST-Dm-Relish; 7.06 z-score with GST-Aq-NF-kB. Besides, the binding signal with GST-Hu-p50 was 7.11 z-score.
For the sequence “CCGATTAACATCACCCCGTCCCCTGATGTTAATCGGGTCTTGATTCGCTTGACGCTGCTG”, the binding signal with GST-Ap-NF-kB RHD was determined as 4.62 z-score; in test [1], 3.83 z-score; in test [2], 3.99 z-score; in the test with GST-Co-NF-kB, 3.98 z-score; with GST-Dm-Relish it was 2.65 z-score; in the test with GST-Aq-NF-kB, 4.15 z-score. The binding signal with GST-Hu-p50 was 3.21 z-score.
With “CCGATTAACATCAGAAAAGCCCCTGATGTTAATCGGGTCTTGATTCGCTTGACGCTGCTG”, the binding signal in the test with GST-Ap-NF-kB RHD was determined as 7.38 z-score; in test [1], 9.78 z-score; in test [2], 7.32 z-score; in the test with GST-Co-NF-kB, 1.37 z-score; with GST-Dm-Relish it was 8.04 z-score; with GST-Aq-NF-kB, 7.96 z-score. In addition, the binding signal with GST-Hu-p50 is 6.71 z-score.

The record behind these values is publication PMC5700166.
